Screens from PubChem.
Shown are actives, neighbours in structure and some others; about 5.3% of the full set was active somewhere.
FBPA coupling cs = coupling enzyme interference in Giardia aldolase counter-screen; coupling enzyme system counterscreen, AmpLite Red fluorescence; activity change, negative = inhibition, % at 58.2 µM, hits read low; 0.67% of 290,000 active; in the data active means activity change below about -30%
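Activity here indicates interference with the coupling reaction, not aldolase inhibition. Compounds at 57.5 uM final met coupling enzymes for 10 min at RT; substrate and AmpLite Red detection followed, with a 525/598 nm fluorescence read after 20 min.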
Tau fibril FP = tau fibrillization inhibition (FP); P10636; AID 1468; Potency, µM (titrated, usually from 57.7 µM), usual class: inhibitors; K18 P301L tau heparin fibrillization, Alexa594 FP, 6 h; 0.39% of 280,000 active; further: nearly all actives have a fitted effect of over 55% in size
Target sequence (P10636 561-689 P618L limits assumed): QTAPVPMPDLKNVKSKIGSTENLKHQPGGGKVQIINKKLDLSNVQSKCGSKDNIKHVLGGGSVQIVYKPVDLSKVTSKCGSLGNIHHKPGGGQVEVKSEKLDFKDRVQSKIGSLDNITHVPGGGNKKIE
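Steps: dispense K18 P301L tau (15 uM plus 0.24 uM Alexa 594 tracer, final) in pH 7 sodium acetate; add compound; add heparin (20 uM final); incubate 6 hr, 37 C; add ThT (30 uM final); after 1 hr ambient, read FP.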
Sfp inh = inhibitors of Bacillus subtilis Sfp phosphopantetheinyl transferase; Biochemical Sfp PPTase activity, qHTS; Potency, µM, actives largely listed as inhibitors; 3.5% of 310,000 active; Q9F4F7; AID 1490;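 further: the enzyme is Sfp with the accession as filed and its product quenches rhodamine fluorescence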
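After 15 min at room temperature with compound, 15 nM Sfp received 5 uM rhodamine-CoA plus 12.5 uM BHQ-2-ybbR (50 mM Hepes pH 7.6, 10 mM MgCl2). Rate came from the fluorescence difference over 30 min, ex 525/em 598 nm.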
Tau ThT inhib = inhibitors of human tau fibril formation, thioflavin T binding; recombinant tau K18 P301L, heparin-induced fibrillization, ThT fluorescence; Potency, µM (series often up to 57.4 µM), most hits filed as inhibitors; 2.1% of 270,000 active; further: nearly all actives have a fitted effect of over 55% in size
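Heparin-induced (20 uM) aggregation of recombinant human K18 P301L tau, 15 uM unlabeled with 0.24 uM labeled, pH 7 acetate buffer, 6 hr at 37 C with compound. Fibrils quantified by 30 uM ThT fluorescence after 1 hr ambient incubation.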
KDM4E inh = JMJD2E (human) inhibition | Potency, µM (doses to about 57.1 µM), usual class: inhibitors | 1.6% of 230,000 active | AID 2147 | JMJD2E catalytic domain, FDH-coupled NADH fluorescence (FDH is formaldehyde dehydrogenase); further: nearly all actives have a fitted effect of over 50% in size
Target sequence (B2RXH2 1-337 limits assumed): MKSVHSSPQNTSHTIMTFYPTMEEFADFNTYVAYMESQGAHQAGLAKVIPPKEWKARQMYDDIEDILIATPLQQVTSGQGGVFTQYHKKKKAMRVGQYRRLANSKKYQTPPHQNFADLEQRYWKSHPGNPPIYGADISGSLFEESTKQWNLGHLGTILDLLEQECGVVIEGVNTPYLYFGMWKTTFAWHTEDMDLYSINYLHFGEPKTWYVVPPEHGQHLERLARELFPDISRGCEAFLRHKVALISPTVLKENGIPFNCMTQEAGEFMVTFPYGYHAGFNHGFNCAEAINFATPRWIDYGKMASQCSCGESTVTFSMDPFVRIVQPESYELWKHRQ
Tau fluor cs = counter-screen for tau fibril formation inhibitors. tau K18 P301L (four-repeat tau fragment) Alexa594 fluorescence, heparin fibrillization. Potency, µM (series often up to 57.7 µM). 0.93% of 280,000 active; further: nearly all actives have a fitted effect of over 55% in size
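Human K18 P301L tau (15 uM unlabeled plus 0.24 uM Alexa 594-labeled, final) in 100 mM sodium acetate pH 7 was mixed with compound and 20 uM heparin and incubated 6 hr at 37 C.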
A number is an active result; i = inactive; ? = inconclusive; nt = no result given; ! = a repeat was not active; [ ] = remark or other dose. Unless noted, the call rests on the fitted dose curve; in most records, active means well fitted curve in the direction sought with a large enough effect; inconclusive means small, poorly fitted or top-dose-only effect, or another doubt; inactive means no such curve, though single readings can be large; an effect the other way counts as inactive or inconclusive.

SMILES	FBPA coupling cs	Tau fibril FP	Sfp inh	Tau ThT inhib	KDM4E inh	Tau fluor cs
S=C(N=Nc1ccccc1)NNc1ccccc1	i	?	i	25µM	i	20µM[quencher]
Cc1oc2c(O)c(O)ccc2c(=O)c1-c1ccc(Cl)cc1	i	nt	i	nt	nt	nt
COc1ccccc1N1C(=O)C2ON(c3ccccc3)C(c3ccc(N(C)C)cc3)C2C1=O (centres undefined)	i	i	45µM	?	i	i
Cc1cc(N=Nc2ccccc2C(=O)O)c(C)c(C)c1O	i	i	i	0.89µM	i	?
CCCCC(=O)Nc1cc(-c2cn3cccnc3n2)ccc1C	nt	i	nt	i	nt	i
Cc1nc(SCC(=O)c2cccc([N+](=O)[O-])c2)n[nH]1	i	?	20µM	39.8µM	i	i
O=C(CSc1nnc(COc2ccccc2)n1Cc1ccco1)c1ccc(F)cc1	i	i	56.2µM	i	i	i
CN(C)c1ccc(-c2ccc3ncnc(NC4CC4)c3c2)cc1	i	nt	i	nt	nt	nt
CC(=O)c1cccc2c(O)c(C3=Nc4ccccc4C3=O)[nH]c12	-48	?	40µM	3.5µM	?	?
CCN(CCCNC(=O)c1nn(-c2ccc(OC)cc2)c(=O)c2c1c1ccccc1n2C)c1ccccc1	nt	i	nt	i	nt	?
Cc1ccc(S(=O)(=O)ON2C(=O)c3ccccc3C2=O)c(C)c1	i	?	10µM	17.8µM	?	i
Cc1ccc(NC(=O)c2sc3nc(N4CCOCC4)c4c(c3c2N)CC(C)(C)OC4)cc1	i	nt	31.6µM	nt	nt	nt
O=C(O)c1cccc(-n2cccc2/C=N/O)c1	i	?	i	i	i	i
Cc1ccc(-n2nnc(-c3nccs3)n2)cc1	i	i	i	i	i	i
Cc1ccc(-c2cc(-c3ccc(Cl)cc3)c(C#N)c(N)n2)o1	i	i	8.9µM	?	?	i
CN(C)CCN(Cc1ccccc1)c1ccccn1	i	i	i	i	32µM!	i
COc1cc(NC(=O)Nc2cccc(Cl)c2)c(OC)cc1NC(=O)CN1CCCCC1	i	?	i	?	i	8.9µM[quencher]
O=C(Nc1nc(-c2cccnc2)cs1)c1ccc([N+](=O)[O-])cc1	i	i	i	?	i	?
Cc1nnc(C)n1/N=C/c1cc(Br)ccc1O	i	i	i	i	i	i
O=C(/C=C/c1ccccc1)Nc1sc2c(c1C(=O)O)CCC2	i	i	i	10µM	i	?
Cn1c2ccccc2c2cc(C(=O)N3CCOCC3)sc21	i	i	44.7µM	?	?	i
CCOC(=O)C1=C(C)OC(N)=C(C#N)C1c1ccc(C)s1 (centres undefined)	i	i	i	i	?	i
Cc1cc(N/N=C/c2ccccc2Br)nc2ccccc12	i	i	?	?	i	i
COC(=O)C1=C(C)N=c2s/c(=C/c3ccoc3)c(=O)n2C1c1ccccc1 (centres undefined)	i	i	79.4µM	?	i	i
O=C(NC(=S)NC(=O)c1ccccc1F)c1ccccc1F	i	?	50µM	i	i	i
SMILES	FBPA coupling cs	Tau fibril FP	Sfp inh	Tau ThT inhib	KDM4E inh	Tau fluor cs
COCCCn1c(=O)c2ccccc2c2ccccc2c1=O	i	i	i	i	i	i
O[C@@H]1COC2[C@@H](O)CO[C@@H]21 (some centres undefined)	i	nt	i	nt	nt	nt
CCOC(=O)c1c(C)[nH]c(C)c1S(=O)(=O)N(C)CC(=O)Nc1ccc(OC)cc1	nt	i	nt	i	nt	i
COCCNC(=O)c1c(NC(=O)c2cc(=O)c3cc(C)cc(C)c3o2)sc2c1CCCC2	nt	i	nt	?	nt	i
O=C(NN1C(=O)/C(=C/c2cccc(O)c2)SC1=S)c1ccccc1O	i	nt	i	nt	nt	nt
O=C(O)CN1C(=O)/C(=C\C(Br)=C\c2ccccc2)SC1=S	i	nt	56.2µM	nt	nt	nt
N#Cc1ccccc1-c1cncnc1NCc1cccnc1	i	i	?	i	i	i
COc1ccc(OC)c(Nc2nc(-c3sc(C)nc3C)cs2)c1	i	?	?	14µM	i	?
Cc1ccc2[nH]c3c(c2c1)CN(C(=O)CN1CC(C)OC(C)C1)CC3 (centres undefined)	-33	i	i	i	i	i
CCC(C)N(C)C1CCN(C(=S)Nc2cccc(SC)c2)CC1 (centres undefined)	i	i	56.2µM	i	i	i
CC(C)CN1C=C2C(=O)C(C)(OC(=O)C3CCCC3)C(=O)C=C2C=C1c1ccsc1 (centres undefined)	i	i[11.6 µM]	i	?	32µM!	i[11.6 µM]
